SW480 rereplic = DNA re-replication induction in SW480 cells | SW480 DNA re-replication, Hoechst DNA content imaging, 48 h | Potency, µM (doses to about 46.1 µM), usual class: activators | 340,000 compounds, 1.8% hits; note: nearly all actives have a fitted effect of over 55% in size
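Per well, 250 cells were exposed to pinned compound for 48 hr. Nuclear DNA was visualised with Hoechst (40 min, 37 C) and total object intensity recorded by fluorescence scanning.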
MCF10A rereplic = inducers of DNA re-replication in MCF 10A breast cells; Potency, µM (doses to about 46.1 µM), usual class: activators; MCF 10A DNA re-replication, Hoechst nuclear intensity, 48 h; 350,000 compounds, 2.9% hits; note: nearly all actives have a fitted effect of over 50% in size
ALOX12 inh = blocks human arachidonate 12S-lipoxygenase; 580,000 compounds, 1.1% hits; P18054; Potency, µM (series often up to 108 µM), hits mostly inhibitors; purified 12hLO, xylenol orange hydroperoxide absorbance
Target sequence (P18054 whole entry, looked up): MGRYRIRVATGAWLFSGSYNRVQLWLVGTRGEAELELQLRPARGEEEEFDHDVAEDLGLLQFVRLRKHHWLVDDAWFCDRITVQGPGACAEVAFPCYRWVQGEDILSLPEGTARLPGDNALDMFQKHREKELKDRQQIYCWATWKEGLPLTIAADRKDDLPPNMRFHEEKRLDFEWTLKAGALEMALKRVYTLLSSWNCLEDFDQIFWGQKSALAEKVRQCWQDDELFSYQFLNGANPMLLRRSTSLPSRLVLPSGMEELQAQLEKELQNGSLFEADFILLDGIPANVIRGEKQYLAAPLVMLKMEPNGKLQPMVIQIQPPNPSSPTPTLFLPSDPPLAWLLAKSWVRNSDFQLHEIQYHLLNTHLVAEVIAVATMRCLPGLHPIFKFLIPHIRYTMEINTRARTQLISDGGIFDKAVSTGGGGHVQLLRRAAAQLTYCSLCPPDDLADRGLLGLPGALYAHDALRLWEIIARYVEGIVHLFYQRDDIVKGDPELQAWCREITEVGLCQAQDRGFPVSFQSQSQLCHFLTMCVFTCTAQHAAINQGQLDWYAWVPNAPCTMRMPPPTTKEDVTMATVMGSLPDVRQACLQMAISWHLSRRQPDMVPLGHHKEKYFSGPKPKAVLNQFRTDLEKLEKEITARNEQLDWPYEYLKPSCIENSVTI
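Purified human 12hLO at 150 nM in 25 mM Hepes, 0.01% Triton X-100, pH 7.0, preincubated 15 min at room temperature with compound. Reaction started with 40 uM arachidonic acid, 30 min at room temperature. Hydroperoxide measured by Fe-xylenol orange, 573/405 nm absorbance ratio.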
KB-3-1 cytotox = kills parental KB-3-1 adenocarcinoma cells. KB-3-1 viability, CellTiter-Glo ATP luminescence, 72 h. Potency, µM (doses to about 46.1 µM), usual class: cytotoxic. 400,000 compounds, 1.4% hits; note: nearly all actives have a fitted effect of over 60% in size
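Cells are dispensed, compounds pinned in, plates held at 37 °C for 72 h, then CellTiter-Glo is added and luminescence read after 10 minutes. Cell line: parental KB-3-1 in phenol-red-free DMEM, 10% FBS.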
KB-V1 cytotox = kills drug-selected multidrug resistant KB-V1 cells; 400,000 compounds, 3.4% hits; KB-V1 MDR cells viability, CellTiter-Glo, 72 h; Potency, µM (doses to about 46.1 µM), most hits filed as cytotoxic; AID 1347076; note: nearly all actives have a fitted effect of over 60% in size
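Luminescent ATP read-out (CellTiter-Glo, 10 min) measures survival of drug-selected KB-V1 MDR cells after 72 h, 37 degrees C compound exposure. Medium: phenol-red-free DMEM, 10% FBS. Values from fitted concentration-response curves.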
PINK1 modulator = PINK1 expression modulation; Potency, µM (doses to about 76.6 µM), most hits filed as activators; 410,000 compounds, 0.2% hits; AID 624263; PINK1 immunofluorescence, high-content cytometry, 24 h; active = well fitted activation curve with a large enough effect; inconclusive = small, poorly fitted or top-dose-only effect; cell line not stated here; note: nearly all actives have a fitted effect of over 65% in size
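Stable cell line, 250 cells/well, 12 h attachment; compounds pinned at 5 concentrations, 24 h; CCCP control. Fixed with nuclear dye, primary antibodies 12 h at 10 degrees C, secondary plus cell stain; laser-scanning cytometer read.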
Hits are given with their value; [ ] = another dose, or the depositor's remark. The list is not random: actives were taken first. Their share in the collection is about 5.8%. Unless noted, calls come from the whole dose curve; as a rule, active = well fitted curve in the direction sought with a large enough effect; inconclusive = small, poorly fitted or top-dose-only effect, or another doubt; inactive = no such curve, though single readings can be large; an effect the other way counts as inactive or inconclusive.

How did CCOC(=O)c1ccc(NC(=O)c2sc3nc(N4CCOCC4)c4c(c3c2N)CCCC4)cc1 do in these assays?
SW480 rereplic: inconclusive; MCF10A rereplic: 2.1µM; ALOX12 inh: inactive; KB-3-1 cytotox: inactive; KB-V1 cytotox: inactive; PINK1 modulator: inactive

Results for COc1ccc(NC(=O)c2ccccc2Cl)c2cccnc12 ?
ALOX12 inh: inactive

What do the screens show for `CCOc1ccccc1CN1CCCCC12Cc1ccccc1CNC2=O` (stereo unspecified)?
ALOX12 inh: inactive[6.33 µM]

How did CC(C)Cc1nn2c(=O)cc(CSc3nnc(-c4ccccc4F)o3)nc2s1 do in these assays?
ALOX12 inh: inactive

Results for O=C1c2c(-c3ccc(Br)cc3)noc2CCN1Cc1cn(Cc2cccnc2)nn1 ?
ALOX12 inh: inactive; KB-3-1 cytotox: inconclusive; KB-V1 cytotox: 23µM

How did CCCCCCCCOC(=O)C1=C(C)Nc2nnnn2C1c1cccs1 (stereo unspecified) do in these assays?
SW480 rereplic: inactive; MCF10A rereplic: inconclusive; ALOX12 inh: inconclusive; KB-3-1 cytotox: inconclusive; KB-V1 cytotox: 15µM; PINK1 modulator: inactive

Results for Cc1nc2ccc(C(=O)OCC(=O)NC(C)C34CC5CC(CC(C5)C3)C4)cc2nc1C (stereo unspecified) ?
ALOX12 inh: inactive

Results for Cc1ccc(NC(=O)CSc2ncc(-c3ccc(Cl)cc3)o2)cc1C ?
ALOX12 inh: inactive

How did Cc1ccc(CNC(=O)c2ccc(C(F)(F)F)cc2)cc1 do in these assays?
ALOX12 inh: inactive

Results for CCOC(=O)c1c(NC(=O)CSc2nc3cc(Cl)ccc3s2)sc(C(C)=O)c1C ?
SW480 rereplic: inactive; MCF10A rereplic: inactive; ALOX12 inh: inactive

How did CCSc1cnn(-c2ccccc2)c(=O)c1SCC do in these assays?
SW480 rereplic: inactive; MCF10A rereplic: inactive; ALOX12 inh: inactive; KB-3-1 cytotox: inactive; KB-V1 cytotox: inactive

How did COc1cc(OC)cc(-c2sc3ccc(OC)cc3c2-c2ccc(OCCN3CCCCC3)cc2)c1 do in these assays?
SW480 rereplic: inconclusive; MCF10A rereplic: 18.4µM; KB-3-1 cytotox: inactive; KB-V1 cytotox: inactive; PINK1 modulator: inactive

How did N#C/C(=N\Nc1cccc([N+](=O)[O-])c1)C(=O)c1ccc(Br)cc1 do in these assays?
SW480 rereplic: inactive; MCF10A rereplic: inconclusive; ALOX12 inh: 40µM; KB-3-1 cytotox: 3.7µM; KB-V1 cytotox: 1.5µM; PINK1 modulator: 4.5µM

Results for COc1ccccc1-n1nnnc1SCC(=O)Nc1oc(C)c2c(C)n[nH]c(=O)c12 ?
SW480 rereplic: 21µM; MCF10A rereplic: inactive; ALOX12 inh: inconclusive; KB-3-1 cytotox: inactive; KB-V1 cytotox: inactive; PINK1 modulator: inactive

How did N#C/C(=C\c1ccncc1)c1nc2ccccc2o1 do in these assays?
SW480 rereplic: inactive; MCF10A rereplic: 14.6µM; ALOX12 inh: inactive; KB-3-1 cytotox: inactive; KB-V1 cytotox: inactive; PINK1 modulator: inactive

What do the screens show for `Cc1cc(C)cc(Cn2c(C)c(C(=O)N(C)Cc3ccc(F)cc3)sc2=O)c1`?
ALOX12 inh: inactive; KB-3-1 cytotox: inactive; KB-V1 cytotox: inconclusive; PINK1 modulator: inactive

What do the screens show for `Cc1cc(C)c2[nH]c(C(=O)O)cc2c1`?
ALOX12 inh: inactive

Results for CC(CC(=O)Nc1ccc(S(=O)(=O)N2CCOCC2)cc1)c1ccccc1 (stereo unspecified) ?
SW480 rereplic: inactive; MCF10A rereplic: inactive; ALOX12 inh: inactive; KB-3-1 cytotox: inactive; KB-V1 cytotox: inactive; PINK1 modulator: inactive

How did O=C(Nc1ccc(F)c(F)c1)c1cnc(-c2ccccc2)nc1-c1ccccc1 do in these assays?
SW480 rereplic: inactive; MCF10A rereplic: 13µM; ALOX12 inh: inactive; KB-3-1 cytotox: inactive; KB-V1 cytotox: inactive; PINK1 modulator: inactive

How did Cc1cccc(OCCN(C)Cc2cc(=O)oc3c(C)c(O)ccc23)c1 do in these assays?
ALOX12 inh: inactive

Results for CC(NCc1cccc(Oc2nnnn2-c2ccccc2)c1)c1ccccc1 (stereo unspecified) ?
ALOX12 inh: inactive

What do the screens show for `Oc1cccc(C=NN=C2c3ccccc3-c3ccccc32)c1`?
SW480 rereplic: inactive; MCF10A rereplic: inconclusive; ALOX12 inh: inactive; KB-3-1 cytotox: inactive; KB-V1 cytotox: 18µM; PINK1 modulator: inactive

Results for COc1ccc(C(=O)NCCS(=O)(=O)NCc2ccccc2)cc1 ?
SW480 rereplic: inactive; MCF10A rereplic: inactive; ALOX12 inh: inactive; KB-3-1 cytotox: inactive; KB-V1 cytotox: inactive; PINK1 modulator: inactive

How did O=c1cc(NS(=O)(=O)c2ccccc2)nc(SCc2ccc(Cl)cc2)[nH]1 do in these assays?
SW480 rereplic: inactive; MCF10A rereplic: inconclusive; ALOX12 inh: inactive; KB-3-1 cytotox: inactive; KB-V1 cytotox: 16.4µM; PINK1 modulator: inactive

What do the screens show for `Cc1cc(=O)n2[nH]c(-c3ccccc3)cc2n1`?
SW480 rereplic: inactive; MCF10A rereplic: inactive; ALOX12 inh: inactive; KB-3-1 cytotox: inactive; KB-V1 cytotox: inactive; PINK1 modulator: inactive

Results for CCOc1ccc(C(=O)N2CCC(C(=O)c3ccc4c(c3)OCCO4)CC2)cc1 ?
SW480 rereplic: inactive; MCF10A rereplic: inactive; ALOX12 inh: inactive; KB-3-1 cytotox: inactive; KB-V1 cytotox: 4.1µM; PINK1 modulator: inactive

Results for O=S(=O)(NC1CCCCC1N1CCN(c2ccc(F)cc2)CC1)c1ccccc1 (stereo unspecified) ?
SW480 rereplic: inactive; MCF10A rereplic: 25.9µM; ALOX12 inh: inactive; KB-3-1 cytotox: inactive; KB-V1 cytotox: inactive; PINK1 modulator: inactive

What do the screens show for `Fc1ccc(Nc2ccnc(-c3ccoc3)n2)cc1`?
ALOX12 inh: inconclusive; PINK1 modulator: inactive

Results for c1ccc(CN2CCCNCC2)cc1 ?
ALOX12 inh: inactive

How did Cc1c(Cc2ccccc2)c(=O)oc2c(CN(C)C)c(O)c(Cl)cc12 do in these assays?
SW480 rereplic: inactive; MCF10A rereplic: 18.4µM; ALOX12 inh: inactive; KB-3-1 cytotox: inconclusive; KB-V1 cytotox: 9.2µM; PINK1 modulator: inactive

Results for O=C(OCC1OC(n2ncc(=O)[nH]c2=O)C(OC(=O)c2ccccc2)C1OC(=O)c1ccccc1)c1ccccc1 (stereo unspecified) ?
SW480 rereplic: inconclusive; MCF10A rereplic: inconclusive; ALOX12 inh: inactive; KB-3-1 cytotox: inactive; KB-V1 cytotox: inactive; PINK1 modulator: inactive

What do the screens show for `CCN(CC)c1ccc(N=Cc2c(C)[nH]c3ccccc23)cc1`?
SW480 rereplic: 8.2µM; MCF10A rereplic: inactive; ALOX12 inh: inconclusive; KB-3-1 cytotox: inactive; KB-V1 cytotox: inactive; PINK1 modulator: inactive
